BRCA1 expr act: BRCA1 expression activation; MCF7-BRCA1-FFLuc reporter, luminescence, 48 h; response scale: scaled: vehicle 0%, 10 µM genistein 100%; Potency, µM (highest dose often 46.1 µM), hits mostly activators; 380,000 tested, 1.1% active; also: nearly all actives have a fitted effect of over 80% in size
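First, MCF7-BRCA1-FFLuc cells (2000/well) attach for 2 h; next, compounds are pin-added and incubated 48 h at 37 °C; finally, luciferase reagent is added and luminescence read after 15 min.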
Nrf2 ARE act: Nrf2 pathway activation | AREc32 ARE-luciferase reporter (MCF7-derived line), luminescence, 24 h | Potency, µM (highest dose often 46.1 µM), usual class: activators | 410,000 tested, 0.31% active; also: nearly all actives have a fitted effect of over 65% in size
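AREc32_Fluc, 1000 cells/well, OPTI-MEM + 5% FBS, o/n 37 deg C 5% CO2; 23 nL cpd by pin tool, 24 hr; Steady-Glo 30 min RT, luminescence.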
ELG1 repair inh: ELG1-dependent DNA repair inhibition; HEK293T ELG1-luciferase reporter, luminescence, 16 h; DNA damage induced by 5-fluorouridine; Potency, µM (top dose mostly 46.1 µM), actives largely listed as inhibitors; 330,000 tested, 2.3% active; AID 504467; also: nearly all actives have a fitted effect of over 55% in size
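Reporter activity after DNA damage by 5-fluorouridine is monitored. Compound-treated cells incubate 16 hr at 37 °C, then ONE-Glo is added for 30 min before luminescence reading.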
IL2 activator: activates IL-2 in a cell-based reporter assay; IL-2 activation reporter assay, cell-based qHTS; stimulated with anti-CD3/CD4/CD28 beads; in transgenic mouse T cells; activation, % (series mostly up to about 46 µM); 360,000 tested, 0.065% active; AID 652025; in the data active = activation above about 50%; inconclusive = mostly about 30% to 49%
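Readout: EGFP and DsRed signals by fluorescent plate cytometry. Unstimulated transgenic mouse T cells received compound 60 min before antibody-bead stimulation, then incubated 18 h at 37 degrees C.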
Numbers stand for hits; n = inactive; u = inconclusive; x = no result shown; [ ] = remark or other dose. Sampled rows, rich in hits. Any-hit rate of the full collection: about 3.1%. Unless noted, calls follow the shape of the dose curve; as a rule, active = well fitted curve in the direction sought with a large enough effect; inconclusive = small, poorly fitted or top-dose-only effect, or another doubt; inactive = no such curve, though single readings can be large; an effect the other way counts as inactive or inconclusive.

SMILES | BRCA1 expr act | Nrf2 ARE act | ELG1 repair inh | IL2 activator
COc1ccc(Cl)cc1NC(=O)CN(C)C(=O)c1n[nH]c2ccccc12 | n | n | 8.2µM | n
Cc1ccc(-n2nc(C(=O)N3CCC(C)CC3)c(=O)n(C)c2=O)cc1 | x | n | x | x
NNC(=O)c1[nH]c2ccc(Cl)cc2c1-c1ccccc1 | n | n | 16µM | n
COc1ccc(-c2nc(CNC(=O)Nc3ccccc3)c(C)o2)cc1 | x | n | x | x
CC(CNC(=O)Cc1ccc(NC(=O)N2CCSc3ncccc32)cc1)c1ccccc1 (configuration not stated) | x | n | x | x
Cc1cc(C)c2c(N)c(C(=O)c3ccc(Br)cc3)oc2n1 | n | 1.8µM | n | n
COc1ccc(-n2c(-c3ccc(Br)cc3)c[n+]3c2SC(C)C3)cc1 (configuration not stated) | n | n | 5.8µM | n
CCCn1c(-c2cc(OC)c(OC)c(OC)c2)nc2nc3ccccc3nc21 | n[1.84 µM] | n | 16µM | n
Cn1cccc/c1=N\c1cccc[n+]1C | n | n | 18µM | n
CCCC(=O)Nc1ccc(S(=O)(=O)N2CCC(c3nc4ccccc4[nH]3)CC2)cc1 | n | n | u | n
Cc1ccc(NC(=O)c2cc(C)on2)cc1 | 5µM | n | u | n
COc1ccc(-c2csc3ncnc(N4CCN(S(=O)(=O)c5ccc(C)cc5)CC4)c23)cc1 | n | n | 20.6µM | n
COc1ccc(CCNC(=O)COc2ccc(N(C)S(=O)(=O)c3ccc(C)cc3)cc2)cc1OC | n | n | 21µM | n
Cc1c(Cl)cccc1NC(=O)CSc1ncccc1C(=O)Oc1ccccc1Cl | x | n | x | x
COc1ccc(CNC(=O)C(CCSC)NS(=O)(=O)c2ccc3c(c2)oc(=O)n3C)cc1 (configuration not stated) | x | n | x | x
CCC(C)(C)NC(=O)C(c1ccc(OC)cc1)N(Cc1cccs1)C(=O)CCC(=O)Nc1cc(C)on1 (configuration not stated) | n | n | 18µM | n
CCn1c(SCC(=O)Nc2ccccc2)nc2nc3c(cc2c1=O)COC(C)(C)C3 | n | n | 10µM | n
COc1ccc(-c2nnn(CC(=O)N3CCN(c4ccc(F)cc4)CC3)n2)cc1 | n | n | n | n
CCCCCc1ccc(OCCCC[n+]2cccc(C)c2)c(CCCCC)c1 | n | n | n | n
O=C(CCSc1nnc2ccc3ccccc3n12)Nc1ccc(F)cc1 | n | n | n | n
CC(C)Cc1cc(C(=O)NCc2cccs2)no1 | 13µM | n | u | n
COc1ccc(Cl)cc1-c1nc(-c2ccc(NC(=O)c3ccncc3)cc2)no1 | n | n | x | n
CCc1ccc(C(=O)NC2CCCCC2)s1 | 3.5µM | n | u | n
Cn1ccnc1SCC(=O)c1ccc2ccccc2c1 | 6.3µM | n | u | n
Brc1ccc(/C=C/C=N/Nc2nc3ccccc3s2)cc1 | 8.9µM | n | u | n
SMILES | BRCA1 expr act | Nrf2 ARE act | ELG1 repair inh | IL2 activator
COc1ccc(CCNC(=O)c2ccc(CS(=O)(=O)c3ccc(Cl)cc3)o2)cc1OC | n | n | u | n
CC1(C)CC(=O)C(C=Nc2ccccc2C(=O)O)=C(O)C1 | n | n | n | n
COc1ccc2nc(NC(=O)CCc3cc(OC)c(OC)c(OC)c3)sc2c1 | n | n | 10.3µM | n
Cc1onc(-c2ccccc2Cl)c1-c1nc(-c2ccncc2)no1 | n | n | n | n
CCn1c(=O)n(CC)c2cc(N3CCCC3)c(NC(=O)c3ccc(OC)c(Br)c3)cc21 | n | n | 12µM | n
CC(C)CC(=O)/C(=C/c1ccc(N(C)C)cc1)n1cncn1 | n | n | n | n
CCN1CCN(C(c2ccc(F)cc2)c2sc3nc(-c4ccco4)nn3c2O)CC1 (configuration not stated) | x | n | x | x
COc1ccc(NC(=O)c2cc3c(-c4ccc(OC)c(OC)c4)nn(C)c3s2)cc1OC | n | n | 1.64µM | n
CC(NC(=O)Nc1nnc(C(F)(F)F)s1)(C(F)(F)F)C(F)(F)F | n | n | 5.2µM | n
CC(=O)Oc1ccc(C(=O)Nc2cccc(NC(=O)c3ccco3)c2)cc1 | n | u | n | n
C=CCn1c2ccccc2c(=O)c2cc(C#Cc3ccsc3)ccc21 | x | x | n | x
CCOc1ccc(S(=O)(=O)N2CCN(c3cccc(C(F)(F)F)c3)CC2)cc1OCC | x | n | x | x
O=C(Cc1ccccc1)Nc1c(C(=O)Nc2ccccc2F)oc2ccccc12 | n | n | x | x
COc1cc(OC)c(NC(=O)c2nn(-c3ccc(C)cc3)c(=O)c3c2c2ccccc2n3C)cc1Cl | x | n | x | x
CCOc1ccc(N(C)c2ccc(/C=C3/SC(=S)NC3=O)cc2)cc1 | n | n | n | n
CCN(CCCNC(=O)c1cn(CC)c2ccc(S(=O)(=O)N(C)C)cc2c1=O)c1cccc(C)c1 | n | n | 23µM | n
O=C(Nc1ccc(C(=O)N2CCN(c3cccc(Cl)c3)CC2)cc1)c1nsc2ccccc12 | x | n | x | x
COc1cc(Cl)ccc1OCc1cc(C(=O)N2CCN(C)C(=O)[C@@H]2C)no1 | 10µM | n | x | n
CCCc1n(CC)c2ccccc2[n+]1CC(O)COC1CCCCC1 (configuration not stated) | n | n | 3.3µM | n
CC(C)C(=O)N1CCN(c2ccc(NC(=O)c3ccc4c(c3)OCCO4)cc2Cl)CC1 | n | n | 5.8µM | n
O=C(c1ccc(Cl)s1)N1CCc2ccccc21 | 11µM | u | u | n
Cc1ccc(NC(=O)COc2ccc3c(c2)OCO3)c(Cl)c1 | 14µM | n | u | n
COc1cc(Br)c(/C=C/c2ccc3cccc(O)c3n2)cc1OC | n | n | u | n
CCCCC(C(=O)NC1CCCC1)N(Cc1ccco1)C(=O)Cn1nnc(-c2ccc(F)cc2)n1 (configuration not stated) | n | n | 16µM | n
COc1ccc(-c2csc3ncnc(N4CCN(S(=O)(=O)c5cccs5)CC4)c23)cc1 | n | n | u | n
SMILES | BRCA1 expr act | Nrf2 ARE act | ELG1 repair inh | IL2 activator
c1coc(-c2nc(-c3ccncc3)no2)c1 | 3.16µM | n | u | n
COC(=O)C1=C(C)N(Cc2ccc(OC)cc2)C(=O)/C1=C\c1ccco1 | n | n | 18µM | n
COc1cccc(/C=C2\CCc3ccccc3C2=O)c1 | 12.6µM | u | u | n
CC(Oc1ccc(Cl)cc1Cl)c1nc(-c2ccc(NC(=O)c3ccccn3)cc2)no1 (configuration not stated) | 1.3µM | n | u | n
O=C(Cn1nnc(-c2ccccc2)n1)N1CCCCC1 | n | n | u | n
O=C(O)c1ccc2oc(SCC(=O)N3CCCCC3)nc2c1 | 7.1µM | n | u | n
O=C(Nc1ccc(-n2cccn2)cc1)C1CCCCN1Cc1cccc2c1OCO2 (configuration not stated) | n | n | 8.2µM | n
Fc1ccc(-n2nnnc2-c2cnc(-c3cccs3)nc2C(F)(F)F)cc1 | n | n | 21µM | n
COc1ccc(-c2cc(C(=O)NCCc3ccc(OC)c(OC)c3)c3ccccc3n2)cc1 | x | n | x | x
